The text below walks through data of PubChem BioAssay (NCATS).

Each structure is given as a SMILES string. “And” between values parts separate entries of the source, which are not always exact repeats. Equal values may be shown once. Results filed as inconclusive are left out. Some structures have more than one record in an assay (separate samples or runs), and their calls can disagree. The source made the active and inactive calls. Unless noted, calls come from the whole dose curve.

Test [1] addresses Mitogen-activated protein kinase 10 (Mus musculus) (UniProt Q61831). Briefly: JNK3 AlphaScreen Assay (AID 530; active = well fitted curve in either direction with a large enough effect, not every such curve was filed as active;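 note: kinase came from lysate of stimulated human HepG2 cells; signal reports phosphorylation of biotinylated GST-cJun 1-79 at Ser73 with 10 µM ATP; % is set by controls: 0 for no effect and ±100 for the full control effect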). A digest of the protocol: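 Phosphorylation of biotinylated GST-cJun(1-79) at Ser73 is measured by AlphaScreen proximity luminescence. Enzyme is JNK3 in HepG2 lysates activated with interleukin-1beta and tumor necrosis factor alpha; ATP is 10 uM final.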
A general note: Bead proximity is the source of the signal in Alpha formats.

Test [2] concerns the target Estrogen receptor (Homo sapiens) (UniProt P03372). Briefly: qHTS assay for small molecule agonists of estrogen receptor alpha signaling (AID 588514).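 Note: 0% = vehicle only and 100% = reference agonist; nearly all actives have a fitted effect of over 70% in size.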 In outline: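 Efficacy is expressed against 20 nM 17-beta-estradiol (100%) and DMSO basal (0%); EC50 from Hill equation. Assay: beta-lactamase reporter in ER-alpha-UAS-bla HEK 293 cells, 18 h compound incubation, CCF4 detection.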
Background: In qHTS, concentration-response curves come from the screen itself.

Test [3] addresses Thyroid hormone receptor beta (Homo sapiens) (UniProt P10828). Briefly: qHTS assay for small molecule agonists of thyroid hormone receptor beta signaling (AID 588545). A digest of the protocol:
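In this cell-based screen, titrated compounds act on HEK 293 cells held in medium with 2% charcoal/dextran FBS, NEAA and pyruvate for 18 hrs at 37 C. Responses are expressed relative to T3 (10 nM) as 100% and basal DMSO as 0%.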

The target is the same in test [4]. The test can be described thus: qHTS assay for small molecule antagonists of thyroid hormone receptor beta signaling (AID 588547; active = well fitted inhibition curve with a large enough effect in the signal ratio, with a control signal flat, not every such curve was filed as active; the % refers to the signal ratio;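 note: cells stimulated with 0.4 nM T3 agonist during compound exposure; % is set by controls: 0 for no effect and ±100 for the full control effect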). The following applies: TR-UAS-bla HEK293, beta-lactamase ratio, antagonist mode, 18 h. A digest of the protocol: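 TR-UAS-bla GripTite HEK293 cells in 2% charcoal/dextran FBS medium were preincubated 4 h at 37 C, given compound (0.59 nM to 92 uM) plus 0.4 nM T3 (final) for 18 h, then CCF4 for 2 h at RT; Hill fit gave IC50.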

The nature of test [5]: qHTS assay for small molecule activators of the nuclear factor-kappa B (NF-kB) signaling pathway (AID 651749; active = well fitted activation curve with a large enough effect in the signal ratio; the % refers to the signal ratio; note: % of control where 0% means no effect). The following applies: NF-kB-bla ME-180 cells, beta-lactamase FRET ratio, 16 h; activation: stronger effect = higher value. In outline:
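Human ME-180 cervical cells with an NF-kB-bla construct; compounds added via 23 nL pin transfer, DMSO as vehicle; incubation 16 hr. Reporter activity measured by FRET disruption.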

The target of test [6] is Nuclear receptor subfamily 1 group I member 2 (Rattus norvegicus) (UniProt Q9R1A7). Briefly: qHTS assay for small molecule activators of the rat pregnane X receptor (rPXR) signaling pathway (AID 651751; call rule not given here; note: 0% is about no effect). The following applies: rPXR reporter cells, luciferase (One-Glo), 24 h.
The nature of test [7]: Cellular Toxicity (caspase-3) Jurkat (AID 655; active = well fitted activation curve with a large enough effect;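 note: cells exposed to compound for 16 h at 37 °C before reading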). The following applies: Jurkat caspase-3 activation, luminescence; caspase-3 activation: at 92.2 µM (top of the series), DMSO = 0%, tamoxifen = 100%. In outline:
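Jurkat cells (5000/well) in complete medium exposed 16 h at 37 C; caspase-3/7 activity read by Caspase-Glo luminescence after 20 min at room temperature. Normalized to DMSO and 100 uM tamoxifen; AC50 from Hill fits.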

The target in test [8] is Glucocorticoid receptor (Homo sapiens) (UniProt P04150). Briefly: qHTS assay for small molecule agonists of glucocorticoid receptor signaling (AID 588532; active = well fitted curve in the direction sought with a large enough effect in the signal ratio, with a control signal flat; the % refers to the signal ratio;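 note: 100% = dexamethasone at 0.1 µM and 0% = DMSO only wells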). Conditions: HeLa MMTV-bla, beta-lactamase ratio, agonist, 18 h; activation: stronger effect = higher value, percent of dexamethasone control, DMSO zero. In outline:
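Stimulation of a glucocorticoid response element-driven beta-lactamase gene was measured in HeLa cells. Responses were scaled between DMSO basal and 0.1 uM dexamethasone, then fitted for half-maximal stimulation.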

For test [9] the target is unchanged. Briefly: qHTS assay for small molecule antagonists of glucocorticoid receptor signaling (AID 588533; active = well fitted inhibition curve with a large enough effect in the signal ratio, with a control signal flat, not every such curve was filed as active; the % refers to the signal ratio;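 note: cells stimulated with 2 nM dexamethasone as agonist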; note: potency is the fitted concentration of half-maximal effect). In outline: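 Antagonist-mode qHTS: compound titrations added to GRE-bla HeLa cells, then dexamethasone 2 nM final; 18 h, 37 C. CCF4 FRET fluorescence normalized to dexamethasone and DMSO; IC50 from Hill fit.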
Test [10] has as its target Vitamin D3 receptor (Homo sapiens) (UniProt P11473). The test can be described thus: qHTS assay for small molecule antagonists of vitamin D receptor signaling (AID 588541). Note: potency is the fitted concentration of half-maximal effect. In outline:
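VDR-UAS-bla HEK293T cells (2000/well, 2% charcoal-stripped FBS) were treated with titrated compounds plus 1-alpha,25-dihydroxyvitamin D3 (50 nM or 3 nM final) for 16 h at 37 C. CCF4 beta-lactamase fluorescence was read; Hill fits gave IC50.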

Test [11] has the same target. Briefly: qHTS assay for small molecule agonists of vitamin D receptor signaling (AID 588543).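 Note: 0% = DMSO basal and 100% = reference agonist control.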 A digest of the protocol: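 VDR-UAS-bla HEK293T cells, 2000/well, 2% charcoal-stripped FBS; compound titration 16 h at 37 C; CCF4 beta-lactamase ratio read. Normalized to 50 nM 1-alpha,25-dihydroxyvitamin D3 (100%) and DMSO; Hill fit gives EC50, efficacy.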
Test [12] addresses Retinoic acid receptor RXR-alpha (Homo sapiens) (UniProt P19793). The test can be described thus: qHTS assay for small molecule agonists of retinoid X receptor alpha signaling (AID 588544).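 Note: 0% = DMSO basal wells and 100% = reference agonist.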
Test [13] is described as follows: qHTS assay for small molecule antagonists of retinoid X receptor alpha signaling (AID 588546).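 Note: cells stimulated with 9-cis-retinoic acid as agonist; % is set by controls: 0 for no effect and ±100 for the full control effect.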 The following applies: HEK293T RXRa-UAS-bla, beta-lactamase ratio, antagonist mode; measured here: W530 green channel, cytotoxicity proxy. In outline:
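Beta-lactamase reporter inhibition, read as CCF4 fluorescence ratio (ex 405, em 460/530 nm) after 2 h at RT. HEK293T UAS-bla cells, 2500/well, were stimulated with 9-cis-RA at 500 or 100 nM final alongside test compound for 18 h at 37 C.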

A short description of test [14]: qHTS assay for small molecule agonists of the antioxidant response element (ARE) signaling pathway (AID 651741; active = well fitted activation curve with a large enough effect in the signal ratio; the % refers to the signal ratio; note: % of control where 0% means no effect). A digest of the protocol: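 Reporter: beta-lactamase under ARE, stably in HepG2. Exposure: 16 h, 37 C, compounds delivered in DMSO by pin tool after 5 h cell preincubation. Readout: FRET substrate fluorescence after 2 h at RT.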
A short description of test [15]: qHTS assay for small molecule activators of the human pregnane X receptor (PXR) signaling pathway (AID 720659; call rule not given here; note: 0% is about no effect).
Test [16] concerns the target Glucocorticoid receptor (Homo sapiens) (UniProt P04150). Briefly: GR-GFP Redistribution (AID 450;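 active = compounds whose dose series gives a full or clear partial fitted curve of increased nuclear translocation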; note: potency is the fitted concentration of half-maximal effect). The following applies: U2OS GR-GFP nuclear translocation, laser cytometry, 2 h.

Chain of Thyroid hormone receptor beta (Homo sapiens) (P10828 whole entry, looked up): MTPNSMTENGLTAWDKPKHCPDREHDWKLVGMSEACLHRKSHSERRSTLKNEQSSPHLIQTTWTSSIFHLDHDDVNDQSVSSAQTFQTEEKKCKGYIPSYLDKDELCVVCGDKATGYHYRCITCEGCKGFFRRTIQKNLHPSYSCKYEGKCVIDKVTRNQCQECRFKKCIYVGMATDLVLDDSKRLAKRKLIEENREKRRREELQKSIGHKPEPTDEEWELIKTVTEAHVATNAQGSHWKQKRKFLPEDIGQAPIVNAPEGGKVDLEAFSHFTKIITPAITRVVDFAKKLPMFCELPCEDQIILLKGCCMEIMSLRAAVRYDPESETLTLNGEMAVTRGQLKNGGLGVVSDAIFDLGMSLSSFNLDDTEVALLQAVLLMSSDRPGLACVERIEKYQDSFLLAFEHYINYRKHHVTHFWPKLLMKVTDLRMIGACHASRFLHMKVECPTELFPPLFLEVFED
Chain of Vitamin D3 receptor (Homo sapiens) (P11473 whole entry, looked up): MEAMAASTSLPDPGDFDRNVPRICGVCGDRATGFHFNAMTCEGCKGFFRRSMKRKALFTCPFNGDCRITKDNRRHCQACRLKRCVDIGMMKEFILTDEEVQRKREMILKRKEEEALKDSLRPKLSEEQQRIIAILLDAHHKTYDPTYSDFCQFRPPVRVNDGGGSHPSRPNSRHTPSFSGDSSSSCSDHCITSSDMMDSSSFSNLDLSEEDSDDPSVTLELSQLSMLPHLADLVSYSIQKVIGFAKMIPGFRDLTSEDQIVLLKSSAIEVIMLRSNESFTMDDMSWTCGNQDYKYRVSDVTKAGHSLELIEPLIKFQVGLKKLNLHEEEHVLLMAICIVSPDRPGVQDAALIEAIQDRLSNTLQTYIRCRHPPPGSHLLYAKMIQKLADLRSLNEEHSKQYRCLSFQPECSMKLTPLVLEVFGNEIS
Chain of Estrogen receptor (Homo sapiens) (P03372 whole entry, looked up): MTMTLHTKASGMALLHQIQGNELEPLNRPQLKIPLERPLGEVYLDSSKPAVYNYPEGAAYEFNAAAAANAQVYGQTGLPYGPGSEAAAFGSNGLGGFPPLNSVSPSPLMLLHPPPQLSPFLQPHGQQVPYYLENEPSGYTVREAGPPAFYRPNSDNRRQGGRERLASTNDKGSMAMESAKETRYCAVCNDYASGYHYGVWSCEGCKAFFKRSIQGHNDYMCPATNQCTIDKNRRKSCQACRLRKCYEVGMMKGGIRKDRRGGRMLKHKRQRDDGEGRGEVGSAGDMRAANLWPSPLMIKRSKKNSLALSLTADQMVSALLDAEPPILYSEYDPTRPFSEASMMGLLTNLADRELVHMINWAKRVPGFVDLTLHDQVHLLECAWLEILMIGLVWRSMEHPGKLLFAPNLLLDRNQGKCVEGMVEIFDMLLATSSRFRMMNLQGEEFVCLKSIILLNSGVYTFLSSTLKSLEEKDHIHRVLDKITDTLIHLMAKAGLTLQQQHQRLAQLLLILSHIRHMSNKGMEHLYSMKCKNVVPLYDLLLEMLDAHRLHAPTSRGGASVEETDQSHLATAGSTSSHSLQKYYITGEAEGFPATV
Chain of Nuclear receptor subfamily 1 group I member 2 (Rattus norvegicus) (Q9R1A7 whole entry, looked up): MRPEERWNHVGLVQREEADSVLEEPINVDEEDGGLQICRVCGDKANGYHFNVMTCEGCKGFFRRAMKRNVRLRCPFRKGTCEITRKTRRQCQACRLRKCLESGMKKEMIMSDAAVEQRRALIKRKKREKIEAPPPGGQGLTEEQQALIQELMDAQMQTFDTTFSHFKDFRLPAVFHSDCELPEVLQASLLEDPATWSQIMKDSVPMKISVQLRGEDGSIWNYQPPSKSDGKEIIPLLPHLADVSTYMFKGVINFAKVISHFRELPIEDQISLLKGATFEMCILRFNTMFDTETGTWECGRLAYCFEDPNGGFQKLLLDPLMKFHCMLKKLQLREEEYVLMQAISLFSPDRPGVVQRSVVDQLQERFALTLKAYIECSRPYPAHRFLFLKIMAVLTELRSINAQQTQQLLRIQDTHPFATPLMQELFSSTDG
Chain of Glucocorticoid receptor (Homo sapiens) (P04150 whole entry, looked up): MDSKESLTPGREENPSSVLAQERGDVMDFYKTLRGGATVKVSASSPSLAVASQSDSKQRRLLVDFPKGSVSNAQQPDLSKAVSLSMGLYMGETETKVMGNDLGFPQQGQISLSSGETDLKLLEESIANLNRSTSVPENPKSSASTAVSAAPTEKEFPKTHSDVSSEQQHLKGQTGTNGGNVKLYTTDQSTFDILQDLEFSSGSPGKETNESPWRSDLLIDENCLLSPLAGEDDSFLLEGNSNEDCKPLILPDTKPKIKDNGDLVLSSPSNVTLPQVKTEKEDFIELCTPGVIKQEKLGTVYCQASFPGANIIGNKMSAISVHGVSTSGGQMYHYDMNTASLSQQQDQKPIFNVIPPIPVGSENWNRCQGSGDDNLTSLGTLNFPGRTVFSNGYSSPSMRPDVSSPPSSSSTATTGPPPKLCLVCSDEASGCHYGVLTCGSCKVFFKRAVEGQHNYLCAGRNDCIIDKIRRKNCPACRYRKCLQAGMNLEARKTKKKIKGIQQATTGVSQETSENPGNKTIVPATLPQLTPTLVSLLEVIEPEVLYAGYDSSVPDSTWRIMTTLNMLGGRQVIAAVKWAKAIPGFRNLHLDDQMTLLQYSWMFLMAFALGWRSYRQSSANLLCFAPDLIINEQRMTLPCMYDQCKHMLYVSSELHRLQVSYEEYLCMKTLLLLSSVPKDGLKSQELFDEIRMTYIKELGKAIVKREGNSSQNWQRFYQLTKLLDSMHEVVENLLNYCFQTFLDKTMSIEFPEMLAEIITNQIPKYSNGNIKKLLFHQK
Chain of Retinoic acid receptor RXR-alpha (Homo sapiens) (P19793 whole entry, looked up): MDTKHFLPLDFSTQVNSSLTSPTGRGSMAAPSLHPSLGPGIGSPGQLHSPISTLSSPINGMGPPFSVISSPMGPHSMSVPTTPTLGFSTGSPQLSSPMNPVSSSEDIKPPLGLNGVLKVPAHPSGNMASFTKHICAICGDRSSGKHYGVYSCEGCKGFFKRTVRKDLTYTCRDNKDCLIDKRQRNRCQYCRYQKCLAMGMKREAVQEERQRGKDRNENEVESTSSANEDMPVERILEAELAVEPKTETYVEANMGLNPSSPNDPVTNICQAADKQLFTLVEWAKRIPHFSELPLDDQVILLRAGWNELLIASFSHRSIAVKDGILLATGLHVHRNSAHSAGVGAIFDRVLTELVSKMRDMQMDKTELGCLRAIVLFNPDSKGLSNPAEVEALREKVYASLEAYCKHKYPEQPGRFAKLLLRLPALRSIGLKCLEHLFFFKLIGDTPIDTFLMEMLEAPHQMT

Turning to `COP(=O)(OC)O/C(=C\Cl)c1cc(Cl)c(Cl)cc1Cl`, the outcome in [1] was inactive. Moreover, the Potency entry in [2] and in test [3] was “inactive” each time. The activity change % (negative = inhibition) in test [4] was 2.4% (inactive). For the same compound, the activation in test [5] is -1.17% (inactive). Besides, the max response in test [6] is 1.57% (inactive).

Turning to `FC(F)(F)c1ccc(Cl)cc1`, in test [7], the caspase-3 activation is 2.36% (inactive). Besides, the Potency result in [2], in test [9], in [10], in [12], in test [3] and in test [14] was “inactive” throughout. In addition, the activation in [8] is 4.86% (inactive); in test [5] it was 0.334% (inactive) and 1.17% (inactive). Further, the compound was called inactive in test [11] and in test [15]. Besides, the max response in test [13] was -9.15%; in test [6] it was -0.484% (inactive) and -1.67% (inactive). Further, in [4], the activity change % (negative = inhibition) was 6.64% (inactive).

For `O=C(Nc1ccncc1)c1c(O)c2ccccc2n(Cc2ccccc2)c1=O`, the Potency in [16] is > 20.6 µM (inactive).

With `ClC1=C(Cl)C2(Cl)C3C(Cl)C(Cl)CC3C1(Cl)C2(Cl)Cl` (stereo not drawn), the outcome in [1] and in test [11] was inactive. The caspase-3 activation in test [7] was 81.5% (active). Also, the Potency entry in test [10] is “inactive”.

Take `N#CSCSC#N`: the call in test [1] was inactive. The caspase-3 activation in [7] is -5.48% (active). In addition, the activation in [8] is 0.19% (inactive).

Take `O=[N+]([O-])c1cc(C(F)(F)F)cc([N+](=O)[O-])c1Cl`: the result in [1], in test [11] and in test [15] was inactive. For the same compound, the Potency result in test [2], in test [9], in test [10], in [12] and in [14] was “inactive” in each case. In addition, the activation in [8] is -2.51% (inactive); in [5], -0.593% (inactive). The max response is 0.867% in test [13] and -2.25% (inactive) in [6]. For the same compound, the activity change % (negative = inhibition) in test [4] was -4.32% (inactive).

`O=C1C2(Cl)C3(Cl)C4(Cl)C(Cl)(Cl)C5(Cl)C3(Cl)C1(Cl)C5(Cl)C24Cl` (stereo not drawn): the compound was classed as inactive in test [1] and in test [11]. The activation is -3.98% (inactive) and -15.4% (inactive) in test [8]; 4.98% (inactive) in [5]. The Potency was 39.8 µM (active) in test [9]; 39.8 µM (active) and inactive in test [10].

`C#CCO`: the caspase-3 activation in [7] was -1.9% (inactive). The activation in [8] is 0.566% (inactive). The Potency entry in test [9], in [10], in test [12] and in [3] was “inactive” throughout. Besides, the compound was classed as inactive in test [11] and in [15]. In addition, the max response in [13] was -7.57%; in test [6], 1.29% (inactive). The activity change % (negative = inhibition) in test [4] is -4.81% (inactive).
